Assay outcomes deposited in PubChem BioAssay by several laboratories.
Myeloid diff 2: myeloid differentiation induction | calls only at 10 µM | AID 624256 | ER-HoxA9 myeloid progenitors, lysozyme-GFP differentiation, flow cytometry | hit rate 1% among 360,000;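 active means normalized GFP-positive differentiation at or above the plate's own cutoff, the solvent-only control mean plus 3 SD; inconclusive means no clear call, values can overlap the other calls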;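 further: cells exposed to compound for four days before flow analysis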
TLR4 MyD88 comp: inhibitors of human TLR4-MyD88 binding; O00206+Q99836; HeLa CL3-4 TLR4/MyD88 BLA complementation, FRET ratio; inhibition, % at 8.4 µM; hit rate 0.18% among 200,000; AID 861; in the data active means inhibition above about 25%;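 further: 0% = vehicle and 100% = reference inhibitor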
TLR9-MyD88 inh: inhibitors of human TLR9-MyD88 binding | AID 504734 | Q9NR96+Q99836 | hit rate 0.21% among 340,000 | CHO BLA complementation TLR9-MyD88, CCF4 FRET ratio | inhibition, % at 4.98 µM;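 active means inhibition above the mean over all tested compounds plus 3 SD, cut at about 21% in these data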;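 further: 0% = DMSO only wells and 100% = clavulanate BLA inhibitor control wells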
NOD2-RIPK2 inh: blocks binding of human NOD2 to RIPK2 | CHO BLA complementation NOD2-RIPK2, CCF4 ratio | inhibition, % at 4.98 µM | O43353 | hit rate 0.38% among 360,000 | AID 624267; in the data active means inhibition above about 21%;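 further: 0% = vehicle only and 100% = reference blocker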
ABCB6 inh MLPCN: blocks the human ABCB6 transporter. Q9NP58. K562-ABCB6 porphyrin accumulation, flow cytometry, 1 h; stronger effect = lower value. fluorescence ratio to DMSO, % at 10 µM. hit rate 0.19% among 360,000. AID 602162;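 active means fluorescence ratio to DMSO below 75%, the collection mean minus 3 SD; inconclusive means too few cells collected in the well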;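 further: signal is porphyrin accumulated inside mitochondria; 100% equals median channel fluorescence of DMSO control wells; lower ratio means ABCB6 inhibition with less porphyrin fluorescence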
Target sequence (Q9NP58 whole entry, looked up): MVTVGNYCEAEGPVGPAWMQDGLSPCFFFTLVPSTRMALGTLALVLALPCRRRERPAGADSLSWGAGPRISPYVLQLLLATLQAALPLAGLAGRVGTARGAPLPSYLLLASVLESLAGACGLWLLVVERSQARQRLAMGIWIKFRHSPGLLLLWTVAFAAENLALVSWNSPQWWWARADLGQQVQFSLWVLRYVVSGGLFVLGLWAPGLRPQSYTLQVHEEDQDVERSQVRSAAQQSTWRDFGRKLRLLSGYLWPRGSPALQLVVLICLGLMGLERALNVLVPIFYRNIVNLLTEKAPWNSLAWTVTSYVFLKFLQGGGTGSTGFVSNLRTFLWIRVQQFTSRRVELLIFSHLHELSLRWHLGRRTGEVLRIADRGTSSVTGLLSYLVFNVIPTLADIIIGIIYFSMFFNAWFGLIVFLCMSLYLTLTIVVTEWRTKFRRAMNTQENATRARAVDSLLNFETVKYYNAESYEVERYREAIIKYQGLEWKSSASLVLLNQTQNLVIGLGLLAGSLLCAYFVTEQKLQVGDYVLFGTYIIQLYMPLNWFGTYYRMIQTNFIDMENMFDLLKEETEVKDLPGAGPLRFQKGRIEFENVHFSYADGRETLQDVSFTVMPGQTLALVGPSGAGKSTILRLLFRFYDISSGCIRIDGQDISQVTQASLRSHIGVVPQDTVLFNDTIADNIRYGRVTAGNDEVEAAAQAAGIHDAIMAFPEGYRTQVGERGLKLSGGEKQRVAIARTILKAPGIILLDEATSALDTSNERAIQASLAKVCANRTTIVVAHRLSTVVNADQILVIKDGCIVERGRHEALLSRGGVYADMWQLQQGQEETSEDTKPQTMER
Numbers without * were called inactive; i = inactive; ? = inconclusive; . = no result given; + = active, no number. In the library only some 1.7% were active in any assay of this set; here they are far more common.

SMILES	Myeloid diff 2	TLR4 MyD88 comp	TLR9-MyD88 inh	NOD2-RIPK2 inh	ABCB6 inh MLPCN
CC(C)(C)OC(=O)NCCCCCNC(=O)c1[nH]cnc1C(=O)N[C@@H](CCCCNC(=O)OC(C)(C)C)C(=O)OC(C)(C)C	?	1	-7	-8	67*
COc1cc(C=NNC(=O)C(=O)Nc2cccc(Cl)c2)cc(OC)c1O	+	.	-3	-2	201
CCOC(=O)C1=C(Cc2ccc(OC)cc2)C(=O)c2ccccc2C1=O	+	10	10	8	513
O=C1c2ccccc2C(=O)N1CC1CCCO1 (centres undefined)	i	-6	-4	-4	100
CC(C)C(N)c1csc(NC(=O)Nc2cccc(Cl)c2)n1 (centres undefined)	+	.	.	0	97
CCCCN(C(=O)C(C)Oc1ccc(Br)cc1)c1c(N)n(CC(C)C)c(=O)[nH]c1=O (centres undefined)	i	.	-4	-6	95
COc1ccc(CCC(=O)NC(C)C)cc1	+	-10	-8	-9	298
Cc1cc(C(F)(F)F)c(C#N)c(SCC(=O)Nc2nc3cc(Br)ccc3s2)n1	+	14	4	5	115
Cc1cc(C)c2[nH]c(C)c(CN3CCCCCC3)c(=O)c2c1	+	.	-21	6	141
Cc1ccc2ccc(S(=O)(=O)NCc3ccco3)cc2c1	i	.	-2	-9	100
CCOC(=O)C1(C)CCN1C(=O)c1cc(-c2ccc(Cl)cc2)oc1C (centres undefined)	i	.	.	5	93
COc1ccc2cc(CN(CC3CCCO3)S(=O)(=O)c3ccc(C(C)=O)cc3)c(=O)[nH]c2c1 (centres undefined)	+	7	1	-7	97
COc1ccc(CCCC(=O)NC2CCCCC2)cc1	i	-12	-14	-20	103
COc1ccc(N2CC(C(=O)Nc3nnc(SCC(=O)NCc4ccco4)s3)CC2=O)cc1 (centres undefined)	+	.	4	0	99
COc1ccc(C2=NN(C(=O)COC(=O)c3ccc(NC(=O)CC#N)cc3)C(c3ccco3)C2)cc1 (centres undefined)	+	.	2	-8	88
CCCCn1c(NC(=O)c2ccco2)c(S(=O)(=O)c2ccc(C)cc2)c2nc3ccccc3nc21	+	-9	-10	1	111
CCSc1nnc2ccc(-c3ccc(OC)c(OC)c3)nn12	+	.	-5	-14	98
CN=C1c2cc3cc(OC)ccc3n2CCN1C	+	-4	-13	-4	101
O=C(NCCN1CCOCC1)c1ccc2c(c1)N(Cc1ccccc1F)C(=O)c1ccccc1S2	+	-16	-1	2	104
CN(C)c1ccc(C(=N)Cc2ccc3ccccc3n2)cc1	+	.	-11	3	263
Cc1nc(C)c(-c2nnc(-c3ccc(C(C)(C)C)cc3)o2)cc1C(=O)NN	+	-5	5	-7	126
CCOc1cc(/C=C/C(=O)c2ccc3c(c2)OCCO3)ccc1OCC(=O)N(C)C	+	.	6	6	99
CCn1c2ccccc2c2cc(NC(=O)c3cccc(OC)c3)ccc21	i	12	-3	4	102
COc1ccc(-c2nc3c4ccccc4ccn3c2CC2CCCCC2)cc1OC	+	.	.	-17	198
CCOc1ccc(Br)cc1C(=O)Nc1ccc(C(=O)NCC(C)C)cc1	+	-4	-14	-5	94
SMILES	Myeloid diff 2	TLR4 MyD88 comp	TLR9-MyD88 inh	NOD2-RIPK2 inh	ABCB6 inh MLPCN
COc1ccccc1-c1cc(-c2ccccc2)nc(SC(C(N)=O)c2ccccc2)c1C#N (centres undefined)	i	7	2	1	93
COc1ccc(-c2csc(N(CCCN(C)C)C(=O)c3ccccc3C)n2)cc1	i	.	-7	0	99
Cc1ccc(S(=O)(=O)N2CCCCC2C(=O)O)cc1 (centres undefined)	i	13	-2	-4	94
COC(=O)c1ccccc1S(=O)(=O)N(Cc1cc2ccc(OC)cc2[nH]c1=O)CC1CCCO1 (centres undefined)	i	8	-4	13	98
CCCNC(=O)C1(C)CCCN(CCC(=O)c2ccccc2)C1 (centres undefined)	i	.	.	4	100
O=C1Cc2cc(S(=O)(=O)N3CCN(c4ccc(C(=O)O)cc4)CC3)ccc2N1	i	.	.	-6	99
COc1cccc(Nc2nc(C(N)Cc3ccc(F)cc3)cs2)n1 (centres undefined)	+	.	.	10	90
COc1cccc(C2CC(c3cccs3)=NN2C(=O)CSC2=NN3CCCC(=O)N=C3S2)c1OC (centres undefined)	+	3	5	-7	87
O=C(CN1C(=O)c2ccccc2S1(=O)=O)Nc1ccccc1C(=O)NCc1ccco1	i	-15	-3	6	92
CC(=O)c1ccc(N2CCN(S(=O)(=O)c3ccc4c(c3)NC(=O)CC(=O)N4)CC2)cc1	+	.	5	-3	105
CCCCNC(=O)C1C(c2ccc(OC)cc2)=Nc2ccccc2N1C(=O)c1ccncc1 (centres undefined)	i	.	.	6	.
Cc1cc(N2CCCC2)ccc1/C=C1/C(=O)N(C)C(=S)N1C	+	12	-8	-5	316
Cc1cc(C)c2cc(C#N)c(N3CCCN(C(=O)c4cnccn4)CC3)nc2c1	+	.	-4	-8	110
Cc1ccc(OCC(=O)Nc2ccc3c4c(cccc24)CC3)c(C)c1	+	11	-6	-6	113
COc1cc(NS(=O)(=O)c2ccc(NC(C)=O)cc2)nc(OC)n1	i	1	0	1	98
CC(OC(=O)/C(C#N)=C/c1ccc(N(C)C)cc1)C(=O)N(C)Cc1ccccc1 (centres undefined)	i	.	-1	-5	450
O=C(Nc1ccon1)c1csc2ccccc12	i	-1	2	-15	98
Cc1ccc(-n2nnnc2SCC(=O)Nc2ccc3c(c2)OCCO3)cc1C	i	-17	-1	8	113
COc1ccc(CC(=O)NCC(=O)N/N=C/c2ccc(C)o2)cc1	i	-13	-7	-8	99
CCCc1nc2c3ccccc3ccn2c1CC(C)(C)C	i	.	.	-11	99
Cc1cccc(N2C(N)=NC(N)=NC23CCCCC3)c1	+	10	3	-18	87
Cc1ccc(CNc2ccc3c(c2)OCO3)cc1	+	23	9	15	850
CC1(C)CNc2cc(N)ccc2S1	+	-5	0	3	116
CCN1C[C@@H]2[C@@H]3C(=O)N(Cc4ccccc4)C(=O)[C@@H]3[C@](C)(C(=O)OC)N2C1=NC	i	.	-5	0	103
COc1ccc(C(c2sc3nc(C)nn3c2O)N2CCN(CCO)CC2)cc1OC (centres undefined)	+	-20	-2	-3	97
O=C1NC[C@@H](CCCCN2C[C@H](Cc3ccccc3)N(Cc3ccccc3)C(=O)C2=O)N(CCc2ccccc2)C1=O	i	.	.	0	101
